The list is not random: actives were taken first. Their share in the collection is about 3.5%.
Pf apPOL inh = Pf-apPOL DNA polymerase inhibition; Recombinant Pf-apPOL, molecular beacon fluorescence, 1.5 h; inhibition, % at 10 µM; actives 0.25% (n = 210,000)
mHTT CaM bind = disrupts binding of mutant huntingtin to calmodulin; P42858; AlphaScreen His-mHTT/GST-CaM binding, luminescence; inhibition, % at 15 µM; actives 3.6% (n = 190,000); AID 1671202;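 note: 0% = both proteins with DMSO and 100% = one protein alone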
The depositor's hits bear a star; . = not tested or not shown. Cut-off read from the data, not from the text of the source: active = inhibition above about 50%; inactive = the rest.

SMILES	Pf apPOL inh	mHTT CaM bind
CSc1nnc2c(n1)OC(/C=C/c1ccco1)Nc1ccccc1-2 (stereo not drawn)	0	46
Cc1ccc(NC(=O)CSc2nc(-c3ccccc3)cc(=O)[nH]2)c(C)c1	0	-2
COc1ccc(NC(=O)NC(c2ccccc2)c2ccccc2)cc1N1CCCC1=O	3	55*
O=C(Nc1nc2c(s1)CCCC2)c1coc2ccccc2c1=O	-2	-13
CC12CCC3c4ccc(O)cc4CCC3C1CC(=Cc1ccccc1)C2O (stereo not drawn)	-11	97*
CC1(C)CC(c2ccc(F)cc2)(C(CN)CO)CCO1 (stereo not drawn)	-15	2
Cn1nc(-c2nc(C3CC3)no2)c2c1CCN(C(=O)c1ccc(Cl)cc1)C2	-2	-8
COc1ccc(OC)c(C2Sc3ccccc3NC3=C2C(=O)c2ccccc23)c1 (stereo not drawn)	-55	71*
CC(=O)Nc1ccc(NC(=O)c2c(-c3ccccc3Cl)noc2C)cc1	8	0
O=C1Nc2ccc(Br)cc2/C1=C/c1ccccc1F	-1	31
COc1ccc(C(=O)N2CCc3cn(C)c4cccc(c34)C2)cc1	-2	55*
Cc1ccc2[nH]cc(CCN3CC(C(=O)Nc4ccccc4Cl)CC3=O)c2c1 (stereo not drawn)	3	45
CCc1ccc(S(=O)(=O)NCCC2CCN(C(=O)c3ccccc3)CC2)cc1	-4	39
O=c1cc(-c2cc3ccccc3o2)c2cc3c(cc2o1)OCO3	2	-3
COc1cc2c(cc1OC)C(COc1ccccc1OC)N(C(=O)c1ccco1)CC2 (stereo not drawn)	-4	30
Cc1ccccc1-c1ccc(CN2C(C)C(=O)N(Cc3cn(Cc4ccco4)nn3)CCS2(=O)=O)cc1 (stereo not drawn)	-2	92*
Cc1cccc(NC(=O)C(=O)NCc2ccccn2)n1	-5	-11
CCCc1nc2cccnc2n1C1CCN(C(=O)COc2ccccc2)C1 (stereo not drawn)	-7	2
Cc1ccc(NS(=O)(=O)c2ccc3[nH]c4c(c3c2)CCCCC4)nc1	-4	60*
COc1ccccc1-n1nc(C(=O)Nc2cccc(C(F)(F)F)c2)c2ccccc2c1=O	-5	-4
CC(=O)Nc1ccc(CNc2ccc3c(c2)CCC3)cc1	4	39
O=C(Nc1ccc2c(c1)C(=O)Nc1ccccc1O2)c1cccs1	-2	-15
O=C(O)c1ccccc1Nc1ccnc(N2CCOCC2)n1	-2	0
O=C(Nc1c[nH]c2ccccc12)N1CCN(c2cccc(C(F)(F)F)c2)CC1	-5	59*
O=C(NC1CCCC1)N1CCc2nc(-c3ccccc3)ncc2C1	-3	-7
SMILES	Pf apPOL inh	mHTT CaM bind
CCCCCCN1C[C@H](n2cc(-c3ccc(F)cc3)nn2)[C@@H](O)C[C@@H]1c1ccc(OC)cc1	1	67*
O=C(COc1ccc(Cl)cc1Cl)Nc1nnc(Cc2ccc3c(c2)OCO3)o1	-207	92*
CCOc1ccccc1/C=C1\C(=O)Nc2ccc(F)cc21	-7	96*
COC(=O)c1c(NC(=O)c2cccc(S(C)(=O)=O)c2)sc2c1CCN(C(C)C)C2	-11	-9
COc1ccc(C(=O)N2CCCn3nc(-c4ccc(C(F)(F)F)cc4)cc3C2)cn1	-6	21
CC(C)(C)N=C1Nc2ccccc2NC12CCCN(C(=O)Cc1ccccc1)C2 (stereo not drawn)	1	77*
O=C1CN(C(=O)c2ccc(Cl)cc2)C(c2ccc(F)cc2)c2cc(Br)ccc2N1 (stereo not drawn)	-10	56*
C=CCNC(=O)c1c[nH]c2ccc(S(=O)(=O)N(C)c3ccc(Cl)cc3)cc2c1=O	-15	53*
N#CC1=C(N)OC2=C(C(=O)CC(c3ccccc3)C2)C1c1cccc(F)c1 (stereo not drawn)	-7	10
COc1cccc(C2Oc3ccc(Cl)cc3C3CC(c4ccco4)=NN32)c1 (stereo not drawn)	-12	47
O=C(CSc1nc2ccccc2o1)NCCSCc1ccco1	63*	.
COC(=O)C1CN(Cc2ccc(F)cc2)CCS(=O)(=O)N1Cc1ccc(F)cc1 (stereo not drawn)	-7	18
COc1ccc(C2CC(C(F)(F)F)n3nc(C(=O)NCc4ccccc4)c(Cl)c3N2)cc1 (stereo not drawn)	-1	4
COc1ccc(CCNC(=O)c2ccc([N+](=O)[O-])cc2)cc1OC	-6	-2
O=C(O)c1ccc2c(c1)C1C=CCC1C(c1ccccc1Br)N2 (stereo not drawn)	-1	23
Cc1noc(-c2nn(C)c3c2CN(C(=O)COc2ccc(F)cc2)CC3)n1	-2	-6
Cc1ccc(C2CC(C(F)(F)F)n3ncc(C(=O)Nc4ccccc4C)c3N2)cc1 (stereo not drawn)	0	18
